Compound activity as filed in PubChem.
Measles CPE: compounds protecting cells from measles virus cytopathic effect, primary screen, measles RdRp inhibitor project, single point, MLSMR library, absorbance. protection (pct of control), % at 4 µM. Measles virus-infected cells, CPE protection. AID 841, 2007. hit rate 1.5% among 140,000; in the data active = protection mostly above about 24%, no sharp cut-off; inactive = mostly below about 26%
CYP2C19 act: human CYP2C19 activators, primary screen, biochemical, luminescence; Cytochrome P450 2C19 (Homo sapiens), P33261; recombinant CYP2C19, luciferin-H EGE luminescence; stronger effect = higher value; 0 = fully inhibited enzyme, 1 = untreated enzyme; activation factor at 5 µM; 96,000 tested, under 10 active;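 active = activation factor of at least 2 at 5 µM in the primary screen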;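 note: 0 = wells with 2.5 mM tranylcypromine and 1 = vehicle-only wells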
CYP2C9 act: human CYP2C9 activators, primary screen, biochemical, luminescence; recombinant CYP2C9, luciferin-H conversion; stronger effect = higher value; factor 1 = untreated enzyme, 0 = blocked; activation factor at 5 µM; hit rate 1.4% among 96,000;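 active = activation factor of 2 or more for CYP2C9 at a 5 µM dose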;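 note: 0 = sulfaphenazole-blocked wells and 1 = vehicle-only wells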
CYP2C19 inhib: blockers of cytochrome P450 2C19 activity – biochemical, luminescence, ADME assay, primary screen. P33261. CYP2C19 Supersomes, luciferin-H EGE luminescence, 30 min. inhibition, % at 5 µM. hit rate 21% among 96,000;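 active = CYP2C19 inhibition above a set limit at 5 µM in the primary screen, cut at about 50% in these data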;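 note: plate controls were negative control wells for no effect and 2.5 mM tranylcypromine positive control for full effect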
CYP2C9 inhib: blockers of cytochrome P450 2C9 activity – biochemical, luminescence, ADME assay, primary screen. CYP2C9 Supersomes, luciferin-H conversion. hit rate 20% among 96,000. inhibition, % at 5 µM. P11712;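 active = blocking of liver enzyme CYP2C9 beyond about 50% at 5 µM, limit read from the data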
* hit, by the source's call; nt = no result shown; ! = not confirmed by another sample. An excerpt weighted towards active compounds, which were near 22% of everything screened.

SMILES	Measles CPE	CYP2C19 act	CYP2C9 act	CYP2C19 inhib	CYP2C9 inhib
NC(=O)NC(=O)COC(=O)CCCc1c[nH]c2ccccc12	7	0.7	1	34	0
CCC(=O)N1CCc2cc(S(=O)(=O)CCC(=O)N3CCc4ccccc4C3)ccc21	18	0.9	1.1	9	-10
O=C(OCc1nnc(-c2ccccc2)o1)c1cn(-c2ccccc2)nc1-c1ccccc1	12	0.5	0.1	55*	91*
O=C(NCc1cn(-c2ccccc2)nc1-c1ccccc1)c1cc([N+](=O)[O-])cc([N+](=O)[O-])c1	20	0.7	0.3	31	67*
Cc1ccc(N2C(=O)CC(c3ccsc3)C3=C2CC(C)(C)CC3=O)cc1 (stereo not drawn)	3	0.6	0.7	40	33
O=C(CCN1C(=O)c2ccccc2C1=O)N1CCCCCC1	27	1	1.2	4	-23
CCn1c2ccccc2c2nnc(SCC(=O)NCCOC)nc21	3	0.4	1	55*	-4
CC(=O)c1c(N2CCOCC2)[nH]c(-c2ccccc2)nc1=S	3	nt	nt	nt	nt
Cc1ccc(S(=O)(=O)c2c(N)n(CCN3CCOCC3)c3nc4ccccc4nc23)cc1C	7	0.3	1	72*	0
CCOC(=O)c1ccc(S(=O)(=O)Nc2ccccc2-c2nnn(CC)n2)cc1	5	0	0	99*	96*
O/N=C/c1ccc(-c2cc(Cl)ccc2Cl)o1	43*	nt	nt	nt	nt
Cc1ccc(NC2=C/C(=N\S(=O)(=O)c3cccs3)c3ccccc3C2=O)c(C)c1	4	nt	nt	nt	nt
COc1ccccc1Nc1nc(-c2cccs2)cs1	29	0.2	0.3	83*	72*
COc1ccc(Cc2nn3c(Cn4nnc5ccccc54)nnc3s2)cc1	27	0.1	0.2	87*	79*
COc1cc(OC)c(NC2=NCCCCC2)cc1Cl	8	0.9	1	14	4
O=C(CN1CCOCC1)Nc1ncc(Cc2cccc(Cl)c2Cl)s1	7	nt	nt	nt	nt
CC(Oc1ccc(Cl)cc1Cl)C(=O)Nc1ncccn1 (stereo not drawn)	5	0.3	0.8	69*	19
COc1ccc(C2c3c(ccc4ccccc34)Oc3ncn4nc(Cc5ccccc5)nc4c32)cc1OC (stereo not drawn)	8	nt	nt	nt	nt
Cc1ccc(C2CC(C(F)(F)F)n3nc(C(=O)NCC4CCCO4)cc3N2)cc1 (stereo not drawn)	17	0.5	0.4	47	58*
COc1ccc(C(=O)/C=C/Nc2cc(C)on2)cc1	3	0.4	0.6	58*	36
CN(C)S(=O)(=O)c1ccc(S(=O)(=O)N(CC(=O)Nc2ccccc2)CC2CCCO2)cc1 (stereo not drawn)	10	0.8	0.1	21	90*
O=C1CCCC2=C1C(c1ccccc1)CC(=O)N2c1ccccc1 (stereo not drawn)	4	0.2	0.9	78*	6
Cn1c(CN2CCN(C(=O)c3ccc(F)cc3)CC2)nc2cc([N+](=O)[O-])ccc21	16	nt	nt	nt	nt
O=C(Nc1ccc(N2CCN(C(=O)c3ccc(Cl)cc3)CC2)cc1)c1ccc(Br)o1	0	0.7	0.4	32	57*
CC12CC(c3ccccc3O1)N(C(=O)c1ccco1)C(=S)N2c1ccc(F)cc1 (stereo not drawn)	1	0.4	0.6	63*	45
SMILES	Measles CPE	CYP2C19 act	CYP2C9 act	CYP2C19 inhib	CYP2C9 inhib
O=C(c1ccccc1)N1CCN(c2ccc(Cl)cc2)CC1	5	0	0.3	98*	68*
O=c1c2cnn(-c3ccccc3)c2ncn1Cc1ccccc1	5	nt	nt	nt	nt
CCOC(=O)c1ccccc1NC(=O)COc1ccccc1	7	0.8	1.3	16	-34
c1ccc(-c2nnc3ccc(N4CCC5(CC4)OCCO5)nn23)cc1	5	0.9	0.5	10	48
CCn1c(C)nc2cc(-c3nc4n(n3)Cc3ccccc3-4)ccc21	5	0.2	0.6	84*	36
CC(=O)NCCc1nc2ccccc2n1Cc1ccccc1	3	0.4	0.8	59*	17
COCCNC(=O)CSc1nc2ccccc2c(=O)n1CC1CCCO1 (stereo not drawn)	4	0.8	0.8	22	17
